Measurements from PubChem BioAssay (NCI).
The panel holds about 83,000 compounds, 20% with a hit somewhere; the sample as a whole holds those more often.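 Assay: single dose, 48 h. Readout: percent growth (0 = no net growth; negative = cell death). Active: <10.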 A number with no mark means an inactive call. Active and inactive are the calls of the source.

The molecules below were run on HL-60(TB) leukemia (assay: NCI-60 one-dose screen, 48 h (100 = growth as untreated, 0 = no growth, -100 = all killed)). Details: 10 µM unless noted.
In the case of COc1ccc(NC(=O)/C=C(C)/C=C/C=C(C)/C=C/C2=C(C)CCCC2(C)C)cc1, the growth is reported as 5.62% (active). Work on COc1ccc(CNCCCN2C(=O)c3ccc4c5c(ccc(c35)C2=O)C(=O)N(CCCNCCCCNCCCN)C4=O)c(OC)c1OC yielded a growth of 26.2%. In the case of COc1ccc(S(=O)(=O)Nc2c(/C=C\c3cc(OC)c(OC)c(OC)c3)ccc(OC)c2O)cc1, the growth is reported as -42.3% (active). With O=C(CCc1nnc2sc(-c3ccccc3)nn12)c1nc2ccccc2[nH]1 the growth was 105%. Molecule O=C1C=CC(=O)N1C1c2ccccc2-c2ccccc21 has a growth of 77.7%. COC(=O)[C@H](C)NC(=O)[C@@H]1CCCN1C(=O)CNC(=O)[C@H](C)N was tested, and the growth was 104%. In the case of CC(C)C(=O)Nc1ncc(C(=O)NCCN(Cc2ccccc2)C(=O)c2ccc(S(=O)(=O)Nc3ccccc3)cc2)s1, the growth is reported as 107%. CC1OC(n2c3ccccc3c3c4c(c5c6ccccc6[nH]c5c32)C(=O)N(CCN2CCOCC2)C4=O)CC(O)C1O (stereo not given) was tested, and the growth was 24.3%. CN(C)c1ccc(/C=C(\C#N)c2nc3ccccc3n2C)cc1 was tested, and the growth was 1.21% (active). Clc1cc(Cl)c(OCCCCCCN2CCNCC2)c(Cl)c1 was tested, and the growth was -34.3% (active). For CCCCCCCCCc1cc[n+](CC(=O)c2ccc([N+](=O)[O-])cc2)cc1, the growth was -40.4% (active). Molecule Oc1nc(NCc2ccccc2)sc1/C=C1\C=Nc2ncccc21 has a growth of 36.4%. Molecule COc1cc(NC(=O)c2sc3nc4c(cc3c2N)C(O)CCC4)cc(OC)c1 (stereo not given) has a growth of 73.2%. For COc1ccc2c(c1)oc1c(C)c3c(c(C)c12)C(=O)N(N)C3=O, the growth was 38.3%. COC(=O)c1ccc(NC(=O)CSc2nc(-c3ccc(F)cc3)nc3ccccc23)cc1 was tested, and the growth was 94.3%. Nc1nc(N)c2cc(CNc3ccc(C(=O)NC(CC(=O)O)C(=O)O)cc3)ccc2n1 (stereo not given) was tested, and the growth was 19.4%. CC(C)(C)c1ccc(C(=O)Nc2sc3c(c2C#N)CCC(=O)C3)cc1 was tested, and the growth was -1.94% (active). For CC(=O)CC(=O)c1ccccc1.[Cu+2], the growth was 67.2%. Work on N[C@@H](CC/[N+]([O-])=N/O)C(=O)O yielded a growth of 110%. For Nc1ccc2[nH]c(-c3ccccc3)cc(=O)c2c1, the growth was 88.2%. OCCNc1nccc(N2CCN(c3ccnc4cc(Cl)ccc34)CC2)n1 was tested, and the growth was 47.8%. For COc1ccc2c(c1OC)O/C(=C\c1ncc([N+](=O)[O-])n1C)C2=O, the growth was -7.92% (active). Oc1c(Cl)cc(Cl)cc1C(c1cc(Cl)cc(Cl)c1O)C(Cl)(Cl)Cl was tested, and the growth was 1.53% (active). With CCOC(=O)c1cc(C(=O)c2cc(OC)cc(OC)c2)n2ccccc12 the growth was -13.9% (active). Molecule CCCCOCCOCCOCc1cc2c(cc1Br)OCO2 has a growth of 108%. For COc1cccc2cc(N(C)c3nc(C)nc4c3CCC4)ccc12, the growth was -8.85% (active). With O=[N+]([O-])c1cccc2nsnc12 the growth was 104%. Molecule CC(=O)/C(=C/c1ccc([N+](=O)[O-])cc1)C(=O)c1ccccc1 has a growth of 41.9%. O=C(CN1CCN(c2cc3c(cc2F)c(=O)c(C(=O)O)cn3C2CC2)CC1)Nc1cc(=O)[nH]c(=O)[nH]1 showed a growth of 103%. With COc1cc(CNCCCN2C(=O)c3ccc4c5c(ccc(c35)C2=O)C(=O)N(CCCNCc2cc(OC)c(OC)c(OC)c2)C4=O)cc(OC)c1OC the growth was -35.8% (active). In the case of Cc1ccc(S(=O)(=O)NCN2C(=O)c3ccccc3C2=O)cc1, the growth is reported as 106%. Molecule CC[C@@H](C)[C@H](NC(=O)Cn1cc(CNC(=O)[C@@H](NC(=O)OCc2ccccc2)C(C)C)nn1)C(=O)O has a growth of 113%. O=C(CCCCC(=O)Oc1c(Cl)cc(Cl)cc1[N+](=O)[O-])Oc1c(Cl)cc(Cl)cc1[N+](=O)[O-] showed a growth of 81.9%. O=[N+]([O-])c1ccc2[nH]c(=S)n(/C=C(/c3ccc(Cl)cc3Cl)S(=O)(=O)Cc3ccc(Cl)cc3Cl)c2c1 was tested, and the growth was 101%. CNc1ccccc1C(=O)N/N=C/C=C/c1ccccc1 was tested, and the growth was -32.6% (active). In the case of COC(=O)N[C@H]1CCc2c(Cl)c(OC)c(OC)c(OC)c2-c2ccc(SC)c(=O)cc21, the growth is reported as -42.4% (active). CCCCCCNC(=O)Oc1ccc(/C(=C(\C)c2ccc(Cl)cc2)c2ccc(OCCN(CC)CC)cc2)cc1 gave a growth of 44.3%. With COc1cc(-c2ccc(-c3ccc(C(=N)N)nc3)s2)cc(OC)c1OC the growth was -40.6% (active). Cc1cc(C)nc(NS(=O)(=O)c2ccc(Nc3nc4nc(SCc5ccccc5)nc(-c5ccc(O)cc5)c4c(=O)[nH]3)cc2)n1 was tested, and the growth was 86.3%. Work on CC(=O)[C@H]1CC[C@H]2[C@@H]3CC[C@@H]4CC=C(C=O)C[C@]4(C)[C@H]3CC[C@]12C yielded a growth of 78.2%.
